# Vaccinia Venus = qHTS for Stage-Specific Inhibitors of Vaccinia Orthopoxvirus: Venus Reporter Primary qHTS | Vaccinia virus Venus reporter expression, fluorescence | Potency, µM (highest dose often 36.5 µM), for inactives: top-dose activity change, negative = inhibition, usual class: inhibitors | actives 0.46% (n = 330,000) | AID 720580, 2013; calls by dose curve; tested in A549 cells; further: on the % scale 0 is the no-effect control and ±100 the full control effect; nearly all actives have a fitted effect of over 30% in size
# HCV inhibitor = qHTS Assay for Inhibitors of Hepatitis C Virus (HCV) | Potency, µM (top dose mostly 41.8 µM), for inactives: top-dose activity change, negative = inhibition, actives largely listed as inhibitors | actives 3.4% (n = 340,000) | AID 651820, 2012 | Huh7.5.1 HCVcc-Cre infection, luciferase reporter, 44 h; further: on the % scale 0 is the no-effect control and ±100 the full control effect
#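 Luciferase read-out (15 sec integration) after a 15 min room-temperature substrate step quantifies HCVcc-Cre infection. Cells, 1,000 per well, had compound added 4 h post-plating, then virus at ~0.5 moi, and were cultured 44 h.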
# LASV entry inh = qHTS for Inhibitors of binding or entry into cells for Lassa Virus; Lassa virus pseudotype entry inhibition, cell reporter; Potency, µM (titrated, usually from 37.9 µM), inactives show at the highest dose activity change, negative = inhibition, hits mostly inhibitors; actives 1.2% (n = 300,000); calls by dose curve; tested in HEK293 cells; further: on the % scale 0 is the no-effect control and ±100 the full control effect; nearly all actives have a fitted effect of over 50% in size
# VACV mCherry inh = qHTS for Stage-Specific Inhibitors of Vaccinia Orthopoxvirus: mCherry Reporter Primary qHTS; Vaccinia virus mCherry reporter infection, fluorescence; Potency, µM (series often up to 36.5 µM), for inactives: at the top dose activity change, negative = inhibition, hits mostly inhibitors; actives 0.63% (n = 310,000); calls by dose curve; tested in A549 cells; further: on the % scale 0 is the no-effect control and ±100 the full control effect; nearly all actives have a fitted effect of over 35% in size
# Marburg entry inh = qHTS for inhibitors of binding or entry into cells for Marburg Virus. Marburg virus pseudotyped entry inhibition, cell reporter. Potency, µM (titrated, usually from 37.8 µM), inactives show at the top dose activity change, negative = inhibition, most hits filed as inhibitors. actives 1.8% (n = 300,000). AID 540276, 2011; calls by dose curve; tested in HEK293 cells; further: on the % scale 0 is the no-effect control and ±100 the full control effect
# HCV inh confirm = qHTS Assay for Inhibitors of Hepatitis C Virus (HCV): Confirmation Assay for Cherry-picked Compounds; shares compounds with HCV inhibitor; HCVcc-Cre infectious virus cell assay, luciferase, inhibition; Potency, µM (highest dose often 41.8 µM), for inactives: at the highest dose activity, negative = inhibition, most hits filed as inhibitors; actives 78% (n = 640); further: nearly all actives have a fitted effect of over 80% in size
# HCV host tox = qHTS Assay for Inhibitors of Hepatitis C Virus (HCV): Cytotoxicity Counterscreen for Cherry-picked Compounds; Potency, µM (top dose mostly 41.8 µM), without a hit: top-dose activity change, negative = cytotoxicity, hits mostly inhibitors; HCV host cell line cytotoxicity counterscreen; shares compounds with HCV inhibitor; AID 720576, 2013; actives 22% (n = 640);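 further: 44 h compound exposure; on the % scale 0 is the no-effect control and ±100 the full control effect; nearly all actives have a fitted effect of over 55% in size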
# Active calls of the source: *; i = inactive; ? = inconclusive; · = not tested or not shown; [ ] = another dose, or the depositor's remark. An excerpt weighted towards active compounds, which were near 4.6% of everything screened. Unless noted, the call rests on the fitted dose curve; in most records, active means well fitted curve in the direction sought with a large enough effect; inconclusive means small, poorly fitted or top-dose-only effect, or another doubt; inactive means no such curve, though single readings can be large; an effect the other way counts as inactive or inconclusive. Potency means the concentration at half of the fitted maximal effect.
SMILES,Vaccinia Venus,HCV inhibitor,LASV entry inh,VACV mCherry inh,Marburg entry inh,HCV inh confirm,HCV host tox
CCOC(=O)C1CCCN(C(=O)c2cc(-c3ccc(C)cc3)on2)C1 (configuration not stated),-8%,-19%,?,i,-28%,·,·
O=C(/C=C\c1ccc2c(c1)OCO2)Nc1c2c(nn1-c1ccc(Cl)cc1)CSC2,-17%,?,-10%,i,-19%,13µM*,13%
CC(=O)Nc1ccc(-c2csc(N/N=C(/C)c3ccccc3)n2)cc1,8%,1.3µM*,?,-58%,?,6.3µM*,-22%
CC1CCCCN1CCNc1nc(=S)[nH]c2ccccc12 (configuration not stated),-10%,3.5µM*,-5%,i,-3%,-6%,-21%
COc1ccc(NC(=O)c2cn(-c3ccccc3)nc2-c2ccc(C)cc2)cc1,-8%,·,-26%[46.1 µM],-12%,·,·,·
CC1CN(C)C(C)c2c1oc1ccc([N+](=O)[O-])cc21 (configuration not stated),4%,?,1%,4%,11%[14.2 µM],25µM*,23%
COc1ccccc1NC(=O)c1cc(-c2ccc(OC)c(OC)c2)nc2ccccc12,7%,2%,2%[46.1 µM],i,4%[46.1 µM],·,·
COc1ccc(-c2ccccc2)cc1NC(=O)c1cccs1,-15%,7.9µM*,-9%,?,-10%,20µM*,17%
Oc1ccc(CN2CCN(c3ccccc3)CC2)c2cccnc12,-22%,7.9µM*,?,-27%,?,7µM*,22µM*
Cc1onc(-c2ccccc2)c1-c1nnc(-c2ccccc2C(F)(F)F)o1,7%,?,-26%[46.1 µM],i,?,25µM*,-31%
COc1cc2nc(N3CCCC(O)C3)c(CNCc3ccccc3C(F)(F)F)cc2c(OC)c1OC (configuration not stated),-18%,·,·,-11%,·,·,·
CCCCn1c(SCc2nc3ccccc3s2)nc2cc(S(N)(=O)=O)ccc21,?,?,?,-23%,1.8µM*,18µM*,-38%
NC(=O)c1ncn([C@@H]2O[C@H](CNCc3ccc(-c4cc(C(F)(F)F)ccc4Cl)o3)[C@@H](O)[C@H]2O)n1,0%,3.2µM*,·,i,·,-17%,0.025µM*
CCOc1ccc(OCC)c(NC(=O)C2CCN(S(=O)(=O)c3cn(C)cn3)CC2)c1,-3%,·,-3%[46.1 µM],-10%,·,·,·
OC(CC#CCN1CCCCC1)(c1ccccc1)c1ccccc1,-18%,-27%,?,-12%,?,·,·
C#CCOCCOCCOCCNc1nc(N2CCN(C(=O)CCCCCCCCCCNC(=O)[C@@H](CCC(=O)O)n3cc(CCCCCN)nn3)CC2)nc(N2CCN(C(=O)CCCCCCCCCCNC(=O)[C@@H](CCC(=O)O)n3cc(CCCCCN)nn3)CC2)n1,-17%,4%,·,i,·,·,·
CCn1c(=O)n(CC)c2cc(N3CCCC3)c(NC(=O)c3cc(Cl)ccc3OC)cc21,-3%,4µM*,-22%[46.1 µM],-5%,20%[46.1 µM],16µM*,?
CCC1CN(CCNC(=O)c2cscn2)Cc2cc(OC)ccc2O1 (configuration not stated),-4%,·,·,-9%,·,·,·
CC1CCCN(c2ncnc3c2nc2n3CCCCC2)C1 (configuration not stated),3%,·,20%[46.1 µM],3%,·,·,·
CCOc1ccccc1NC(=O)/C=C/c1ccccc1[N+](=O)[O-],-13%,?,4%,i,?,?,27%
ON=Cc1ccnc2ccccc12,-4%,·,·,i,·,·,·
Cc1ccc(C)c(N2CCN(C(=O)CN3C(=O)COc4ccc(S(=O)(=O)N5CCCC5)cc43)CC2)c1,4%,·,17%[46.1 µM],-1%,-8%[46.1 µM],·,·
CCOc1ccc(CN(C)C(=O)CNC(=O)c2ccccc2)cc1,-1%,4%,0%[46.1 µM],-8%,-21%[46.1 µM],·,·
